{"source": "PubChem BioAssay (Tox21)", "note": "Records with an inconclusive call do not appear. Active and inactive are the calls of the source. The call rests on the fitted dose curve; in most records, active means well fitted cell-killing curve with a large enough effect in the repeat runs; inconclusive means weak or mixed curves, or effect the other way; inactive means no such curve, though single readings can be large or run the other way. On the % scale 0 is the no-effect control and ±100 the full control effect.", "data": [{"experiment": "qHTS assay to identify small molecule antagonists of the vitamin D receptor (VDR) signaling pathway - cell viability counter screen (AID 743225); further: nearly all actives have a fitted effect of over 50% in size", "settings": "VDR-bla HEK293T viability, CellTiter-Glo luminescence, 16 h; series mostly up to 61 µM; viability change, negative = cytotoxic: at the top concentration", "text": "U.S. Tox21 Program National Center for Advancing Translational Sciences [NCATS] NIH Chemical Genomics Center [NCGC] U.S. Environmental Protection Agency [EPA] National Institutes of Environmental Health Sciences [NIEHS] National Toxicology Program [NTP] U.S. Food and Drug Administration [FDA] Tox21 Assay Overview: The vitamin D receptor (VDR), a member of nuclear hormone receptor superfamily, plays a critical role in calcium homeostasis and bone metabolism. It is also involved in cell differentiation and growth, and thrombogenicity. To identify the compounds that inhibit VDR signaling, the VDR-UAS-bla HEK 293T cell line (Invitrogen, Carlsbad, CA, USA) containing a beta-lactamase reporter gene under the control of an upstream activator sequence (UAS) was used to screen the Tox21 10K compound library. The cytotoxicity of the Tox21 compound library against the VDR-bla cell line was tested in parallel by measuring the cell viability using CellTiter-Glo assay (Promega, Madison, WI) in the same wells.\nTox21 Assay Protocol Summary: VDR-bla cells were dispensed at 2,000 cells/5 uL of assay medium per well into black wall/clear-bottom 1536-well plates using a Multidrop Combi (Thermo Fisher Scientific, Waltham, MA) dispenser. After the assay plates were incubated at a 37C and 5% CO2 for 4 h, 23 nL of compounds dissolved in DMSO, positive controls or DMSO only was transferred to the assay plate by a Pintool station (Kalypsys, San Diego, CA), followed by addition of 1 uL of 1-alpha, 25-Dihydroxy Vitamin D3 (3 nM, final concentration in the wells) using a Bioraptr Flying Reagent Dispenser (FRD) workstation (Beckman Coulter, Indianapolis, IN). The plates were incubated at 37C and 5% CO2 for 16 h, and then 1 uL of LiveBLAzerTM B/G FRET substrate was added using a Bioraptr FRD. The plates were incubated at room temperature for 2 h and fluorescence intensity was measured by an Envision plate reader (PerkinElmer, Shelton, CT). For cell viability readout that measures cytotoxicity, 3 ul/well of CellTiter-Glo reagent was added into the assay plates using a Bioraptr FRD. After 30 min incubation at room temperature, the luminescence intensity in the plates was measured using a ViewLux plate reader (PerkinElmer).", "values": [{"smiles": "CC(O)COc1ccccc1", "note": "(stereo not given)", "outcome": "inactive"}, {"smiles": "Oc1cccc(O)c1", "outcome": "inactive"}, {"smiles": "CCOCCO", "viability change, negative = cytotoxic": "17% [at 78.8 µM] (inactive)"}, {"smiles": "CC1(C)O[C@@H]2[C@@H](CO[C@@]3(COS(N)(=O)=O)OC(C)(C)O[C@@H]23)O1", "viability change, negative = cytotoxic": "5.04% (inactive)"}, {"smiles": "C=C(C)OC(C)=O", "outcome": "inactive"}, {"smiles": "NC(=O)NO", "outcome": "inactive"}, {"smiles": "NC(=O)N/N=C/c1ccc([N+](=O)[O-])o1", "outcome": "inactive"}, {"smiles": "COCCOCCOC", "viability change, negative = cytotoxic": "-3.61% (inactive)"}, {"smiles": "CC(=O)OC/C=C(C)/C=C/C=C(C)/C=C/C1=C(C)CCCC1(C)C", "outcome": "inactive"}, {"smiles": "CCCCCCCCOc1ccc(C(=O)c2ccccc2)c(O)c1", "viability change, negative = cytotoxic": "18.6% (inactive)"}, {"smiles": "CCCCOCCOCCOC(C)=O", "outcome": "inactive"}, {"smiles": "O=C(O)Cc1cccc2ccccc12", "outcome": "inactive"}, {"smiles": "N[C@@H](Cc1c[nH]c2ccc(O)cc12)C(=O)O", "viability change, negative = cytotoxic": "6.37% (inactive)"}, {"smiles": "c1ccc2[nH]c(-c3cscn3)nc2c1", "outcome": "inactive"}, {"smiles": "C1CNCCN1", "viability change, negative = cytotoxic": "13.2% (inactive)"}, {"smiles": "Cn1cnc2c1c(=O)[nH]c(=O)n2C", "outcome": "inactive"}, {"smiles": "Cc1c(N(C)C)c(=O)n(-c2ccccc2)n1C", "viability change, negative = cytotoxic": "-2.75% [at 78.8 µM] (inactive)"}, {"smiles": "OCCCc1ccccc1", "viability change, negative = cytotoxic": "2.83% (inactive)"}, {"smiles": "CCCCCCCCCCCCCC(=O)OC(C)C", "outcome": "inactive"}, {"smiles": "C[C@]12CC[C@@H]3c4ccc(O)cc4CC[C@H]3[C@@H]1CCC2=O", "outcome": "inactive"}, {"smiles": "Cc1c(N(C)CS(=O)(=O)O)c(=O)n(-c2ccccc2)n1C", "outcome": "inactive"}, {"smiles": "C=C(C)C(N)=O", "outcome": "inactive"}, {"smiles": "COc1ccc(C(=O)c2ccccc2)c(O)c1", "outcome": "inactive"}, {"smiles": "COc1cc(O)c(C(=O)c2ccccc2)cc1S(=O)(=O)O", "outcome": "inactive"}, {"smiles": "CCc1cc(C(N)=S)ccn1", "outcome": "inactive"}, {"smiles": "C#C[C@]1(O)CC[C@H]2[C@@H]3CCC4=CC(=O)CC[C@@H]4[C@H]3CC[C@@]21CC", "outcome": "inactive"}, {"smiles": "COCC(C)N", "note": "(stereo not given)", "outcome": "inactive"}, {"smiles": "CC1=NN(c2ccccc2)C(=O)C1", "outcome": "inactive"}, {"smiles": "O=c1c(-c2ccc(O)cc2)coc2cc(O)cc(O)c12", "outcome": "inactive"}, {"smiles": "Cc1cccc(Nc2cc(Cl)nc(SCC(=O)O)n2)c1C", "outcome": "inactive"}, {"smiles": "O=C(OCc1ccccc1)c1ccccc1", "outcome": "inactive"}, {"smiles": "Cc1cccc(C)c1O", "outcome": "inactive"}, {"smiles": "O=C1OC(c2ccc(O)cc2)(c2ccc(O)cc2)c2ccccc21", "outcome": "inactive"}, {"smiles": "CC(=O)c1ccc(S(=O)(=O)NC(=O)NC2CCCCC2)cc1", "outcome": "inactive"}, {"smiles": "CCCCOC(=O)CCCCCCCCC(=O)OCCCC", "outcome": "inactive"}, {"smiles": "C/C=C/c1ccc(O)c(OC)c1", "outcome": "inactive"}, {"smiles": "CN(C)C=O", "outcome": "inactive"}, {"smiles": "Nc1cccc(N)c1", "outcome": "inactive"}, {"smiles": "O=[N+]([O-])c1ccc(O)cc1", "outcome": "inactive"}, {"smiles": "NCCNc1cccc2ccccc12", "viability change, negative = cytotoxic": "-12% (inactive)"}]}]}
